Screening data: PubChem, National Center for Advancing Translational Sciences (NCATS)
Sampled rows, rich in hits. Any-hit rate of the full collection: about 4.8%.
USP1-UAF1 inh = Inhibitors of USP1/UAF1: Primary Screen | Ubiquitin carboxyl-terminal hydrolase 1 (Homo sapiens), O94782 | recombinant USP1/UAF1, Ub-Rhodamine cleavage fluorescence | Potency, µM (top dose mostly 57.1 µM), for the others: at the highest dose activity change, negative = inhibition, actives largely listed as inhibitors | hit rate 0.23% among 390,000 | AID 743255, 2014; also: potency is read from the fitted curve at half-maximal effect; % is scaled to controls: 0 for no effect and ±100 for the full control effect; nearly all actives have a fitted effect of over 60% in size
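USP1/UAF1 complex (1 nM) preincubated 15 min at room temperature with compound, then Ub-Rho substrate (150 nM final) added. Kinetic fluorescence at 480/540 nm over 6 reads at 60 s intervals; 50 mM HEPES pH 7.8, 0.5 mM EDTA, 0.1 mg/ml BSA, 1 mM TCEP, 0.01% Tween-20.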
IL-1B inflam inh = qHTS for Inhibitors of Inflammasome Signaling: IL-1-beta AlphaLISA Primary Screen | THP-1 LPS/ATP IL-1B secretion, AlphaLISA, 16 h; active compounds read low | activity change, % at 57.5 µM | hit rate 4.7% among 360,000 | AID 743279, 2014; in the data active = activity change below about -50%; inconclusive = mostly about -30% to -49%; also: % is scaled to controls: 0 for no effect and ±100 for the full control effect
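Secreted IL-1B measured by AlphaLISA bead assay after 16 h compound exposure of THP-1 cells; compounds (final up to 57.5 uM) added 1 h before LPS (250 ng/mL) and ATP (1.25 mM) stimulation; lower signal means less secretion.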
ATXN2 expr inh = Primary qHTS for Inhibitors of ATXN expression; HEK-293 ATXN2-luciferase reporter, luminescence, 24 h; Potency, µM (titrated, usually from 57 µM), inactives show at the highest dose activity change, negative = inhibition, most hits filed as inhibitors; hit rate 0.72% among 360,000; AID 1745845, 2022; also: potency is read from the fitted curve at half-maximal effect; % is scaled to controls: 0 for no effect and ±100 for the full control effect; nearly all actives have a fitted effect of over 55% in size
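qHTS (up to 57 uM final) was run with 24 h compound exposure of reporter cells at 37 °C. Each well was multiplexed: SteadyGlo luminescence measured ATXN2-luciferase expression after a fluorogenic Gly-Phe-AFC viability readout (25 uM final).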
USP2a block = qHTS Assay for Inhibitors of Ubiquitin-specific Protease USP2a Using CHOP2 as the Reporter; Ubiquitin carboxyl-terminal hydrolase 2 (Homo sapiens), O75604; USP2 core, Ub-CHOP2 coupled fluorogenic reporter, 485/531; Potency, µM (doses to about 38.3 µM), inactives show at the top dose activity change, negative = inhibition, actives largely listed as inhibitors; hit rate 0.01% among 330,000; AID 463254, 2010;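 also: potency is read from the fitted curve at half-maximal effect; plate controls were DMSO wells for no effect and full inhibition by NEM control for full effect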
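Cell-free coupled assay: 10nM USP2 core preincubated 30min RT with compound in Tris-HCl pH 8.0/CaCl2/CHAPS buffer, then 25nM Ub-CHOP2 and 25nM reporter substrate; fluorescence (Ex 485/Em 531) read after 60min RT, normalized to NEM inhibition, concentration-response curves fitted.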
ATXN viability = Viability Counterscreen for Primary qHTS for Inhibitors of ATXN expression | S2 cells (HEK-293 line with an ATXN2-luciferase reporter) viability, CellTiter-Fluor protease fluorescence, 24 h | AID 651635, 2014 | hit rate 0.49% among 400,000 | Potency, µM (doses to about 56.7 µM), hits mostly cytotoxic; also: potency is read from the fitted curve at half-maximal effect; nearly all actives have a fitted effect of over 40% in size
* hit, by the source's call; i = inactive; ? = inconclusive; . = not tested or not shown; [ ] = dose if it differs, or a comment. Unless noted, calls follow the shape of the dose curve; as a rule, active = well fitted curve in the direction sought with a large enough effect; inconclusive = small, poorly fitted or top-dose-only effect, or another doubt; inactive = no such curve, though single readings can be large; an effect the other way counts as inactive or inconclusive.

SMILES	USP1-UAF1 inh	IL-1B inflam inh	ATXN2 expr inh	USP2a block	ATXN viability
COc1ccc(C(=O)c2cn(Cc3ccc(F)cc3)c3c(F)cc(F)cc3c2=O)cc1	-21.6%	.	-29.6%	.	?
CCC(C)NC(=O)c1c(N)n(/N=C/c2ccccn2)c2nc3ccccc3nc12 (stereo not drawn)	-16.9%	-83.0*	-2.1%	0.2%	i
CN(CC(=O)Nc1c(Cl)cccc1Cl)C(=O)CNC(=O)c1sc2ccccc2c1Cl	-12.6%	58.8	.	.	i
COCCNC(=O)CSc1cc(-c2ccccc2)c2ccc(OC)cc2n1	-18.9%	-9.0	-25.5%	-0.2%	i
NC(c1csc(Nc2ccc(C(F)(F)F)cn2)n1)C1CCCCC1 (stereo not drawn)	.	-66.0*	?	.	i
CC(Nc1cc(C)cc(C)c1)=[N+](C)CCNS(=O)(=O)c1ccc(Cl)cc1	-12.6%	-78.7*	-21.7%	-1.2%	i
O=C(Cc1ccc(Cl)cc1)Nc1ccc(N2CCN(C(=O)c3ccco3)CC2)c(Cl)c1	-0.2%	-67.7*	-36.8%	-10.0%	i
CCN1/C(=C/C=C/c2oc3ccc(-c4ccccc4)cc3[n+]2CC)Oc2ccc(-c3ccccc3)cc21	.	-107.4*	9.47µM*	?	.
N=c1oc2cc(O)ccc2cc1C(=O)Nc1ccccn1	.	.	.	2.8%	.
COc1ccc(/C=C/C(=O)Nc2ccc3nc4c(c(Nc5ccc(OC)c(OC)c5)c3c2)CCCC4)cc1	-16.2%	.	.	.	.
Oc1[nH]c2ccccc2c1N=Nc1ccccc1	28.2µM*	-12.4	52.5%	?	i
O=P(OC1CCCCC1)(OC1CCCCC1)C(Nc1ccccc1)c1cccnc1 (stereo not drawn)	4.5%	-72.0*	-32.1%	-4.5%	?
COc1ccc(-c2sc3ccccc3c2-c2ccc(OCCN(C)C)cc2)cc1	-19.6%	-26.9	?	0.7%	?
CC(C)(C)NC(=O)C(CCc1ccccc1)n1c(=O)c(-c2cc3ccccc3[nH]2)nc2ccccc21 (stereo not drawn)	.	14.8	.	.	.
COc1ccc(CN2CCC(n3cc(C(=O)N4CCCCC4)nn3)CC2)c(OC)c1	.	.	.	.	i
COc1ccc(OCC(=O)Nc2cc3c(cc2C(=O)O)OCCCO3)cc1	-15.4%	-8.3	0.8%	3.1%	i
CC1(C)SC(=S)N(/N=C/c2ccc(O)cc2)C1N(O)C(=O)Nc1ccc([N+](=O)[O-])cc1 (stereo not drawn)	?	-6.3	-31.0%	3.6%	?
CC1(C)CC(=O)C2=C(C1)OC(N)=C(C#N)C2c1ccoc1 (stereo not drawn)	-25.3%	19.4	1.4%[11.3 µM]	-2.6%	i
CC(C)(C)OC(=O)[C@H](Cc1ccccc1)NC(=O)c1[nH]cnc1C(=O)Nc1ccc(Cl)cc1	-32.6%	-59.2*	?	-7.0%	.
COc1ccc(C(=O)NC(=S)Nc2ccc(Cc3ccncc3)cc2)cc1	-13.1%	-64.1*	-26.5%	0.3%	?
O=C(Nc1cccc(Cl)c1)Nc1cc(S(=O)(=O)N2CCCCC2)ccc1Cl	-12.1%	-88.4*	?	3.1%	?
COc1ccc(NC(=S)NCCc2c(C)[nH]c3ccc(OC)cc23)cc1	-15.9%	-51.8*	12.3%	2.1%	i
CN(C)CCC(=O)C(Cc1ccccc1)c1ccccc1 (stereo not drawn)	-15.4%	-99.1*	-5.6%	.	i
CC(C)c1nc(SCC(=O)N2CC(=O)Nc3ccccc32)c2ccccc2n1	-25.2%	-99.3*	50.9%	0.3%	i
O=C(COc1ccc(C(=S)N2CCOCC2)cc1Cl)Nc1ccccc1Cl	-23.5%	0.0	-3.6%	-0.7%	i
CC1=CN2C(=N)/C(=C/c3ccc(Sc4ccc(Cl)cc4)o3)C(=O)N=C2S1	-2.1%	-68.7*	7.0%	-0.2%	i
Oc1ccc(Nc2nc(NCC3CCCO3)c3ccccc3n2)cc1 (stereo not drawn)	-9.9%	-96.0*	3.2%	-0.2%	?
O=C(Cc1ccc(F)cc1)N1CCN=C1SCc1ccc([N+](=O)[O-])cc1	-25.4%	-64.4*	-24.8%	4.9%	i
Cc1ccc(O)c(N=Cc2cc(Cc3ccccc3)cc([N+](=O)[O-])c2O)c1	25.1µM*	13.0	-1.6%[11.3 µM]	-0.5%	i
O=C(NC1CCCCCCC1)c1ccc(F)cc1	-13.9%	-7.3	56.5%	3.7%	i
